Consider 6 molecules from PubChem BioAssay.

The nature of test [1]: small molecules captured by biotinylated probe aFSTL3 – biochemical, small-molecule microarray, fluorescence 635/667, stem cell growth factor project, primary screen (AID 1064).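 Further: measures binding of the biotinylated anti-FSTL3 antibody to printed compounds.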 The note with it: higher = more signal.
Test [2] in a line: binders from COS7 lysate, DM2A8 probe, primary screen, torsin A project, cell lysate, small-molecule microarray, fluorescence 635/667 (AID 1065). The note with it: higher = more signal, COS7 lysate expressing mutant human TOR1A.
Test [3] in a line: small molecules captured by biotinylated probe aFGF2 – biochemical, small-molecule microarray, fluorescence 635/667, stem cell growth factor project, primary screen (AID 1067).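 Further: measures binding of biotinylated aFGF2 protein to printed compounds on slides; z-score merges feature fluorescence and signal-to-noise across triplicate slides.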 Conditions: higher = more signal.
Test [4] in a line: small molecules captured by biotinylated probe aFGF10 – biochemical, small-molecule microarray, fluorescence 635/667, stem cell growth factor project, primary screen (AID 1071).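 Further: score merges 667 nm spot intensity and signal to noise from triplicate slides.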 The note with it: higher = more signal.
Test [5] concerns the target Neurogenic locus notch homolog protein 2 (Homo sapiens) (UniProt Q04721). Briefly: small molecules binding Notch2 protein – biochemical, small-molecule microarray, 635 nm fluorescence, stem cell growth factors, primary screen (AID 1073). The note with it: higher = more signal.
Test [6] deals with Pro-neuregulin-1, membrane-bound isoform (Homo sapiens) (UniProt Q02297). Briefly: small molecules binding neuregulin-1 protein – biochemical, small-molecule microarray, fluorescence 635/667, psychiatric disease protein project, primary screen (AID 1075).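 Further: score combines 667 nm spot fluorescence with signal to noise.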 Conditions: NRG1 binding, 635 nm fluorescence, higher = more signal.
The subject of test [7] is Neuregulin-1 EGF-like domain. The test is described as follows: small molecules binding NRG1 EGF domain – biochemical, small-molecule microarray, 635 nm fluorescence, primary screen (AID 1081).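 Further: binding of the protein to compounds printed on small-molecule microarray slides.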 Conditions: higher = more signal.
Test [8] can be described thus: FRG1 expression reporter modulators in myotubes – cell-based, C2C12 myotubes, firefly/Renilla luciferase, luminescence, FRG1 inhibition for FSHD, primary screen (AID 1084). Conditions: FRG1 promoter luciferase, higher = more signal, called active from +8 up or from −8 down.
Test [9] can be described thus: small molecules captured by biotinylated probe aFST – biochemical, small-molecule microarray, fluorescence 635/667, stem cell growth factor project, primary screen (AID 1086).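 Further: score merges 667 nm fluorescence with signal-to-noise of each printed compound spot.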 Conditions: higher = more signal.
Test [10] is described as follows: binders of probe aHhip on microarray, primary screen, stem cell growth factor project, biochemical, small-molecule microarray, fluorescence 635/667 (AID 1087).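 Further: score merges spot fluorescence at 667nm with spot signal to noise ratio.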 Conditions: higher = more signal.
The test system of test [11] is PRMT1 (protein arginine N-methyltransferase 1). Briefly: small molecules binding arginine methyltransferase PRMT1 – biochemical, small-molecule microarray, 635 nm fluorescence, primary screen (AID 1088).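 Further: binding of Prmt1 protein to compounds spotted on small-molecule microarray slides.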 Conditions: higher = more signal.
A short description of test [12]: growth effects on S. cerevisiae YJM789 – YJM789 clinical isolate, OD600, 24 h, basal, primary screen (AID 1089).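 Further: growth of clinical yeast isolate S. cerevisiae YJM 789 seeded 1000 cells per well; test concentration not given here.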 The note with it: higher = more signal, called active from +8 up or from −8 down.
The nature of test [13]: S. pombe growth modifiers, basal conditions – strain 972, OD600, 24 h, no modulator, primary screen (AID 1090).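 Further: basal condition with compound alone and no growth modifier present; test concentration not given here.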 The note with it: S. pombe 972 growth, higher = more signal, called active from +8 up or from −8 down.
Test [14] can be described thus: budding yeast growth modifiers under rapamycin – strain BY4716, OD600, 96 h, primary screen (AID 1091). Further: test concentration not given here. The note with it: S. cerevisiae BY4716 + rapamycin, higher = more signal, called active from +8 up or from −8 down.
The target of test [15] is Torsin-1A-interacting protein 2 (Homo sapiens) (UniProt Q8NFQ8). The test is described as follows: small molecules binding lysate-expressed LULL1 – cell lysate, human LULL1 lysate, 635/667 nm fluorescence, primary screen (AID 1092).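 Further: probe is lysate of COS7 cells overexpressing human LULL1; score merges per-feature 667 nm fluorescence with signal-to-noise.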 Conditions: small-molecule microarray, hLULL1 lysate binding, 635 nm fluorescence; higher = more signal.
Test [16] can be described thus: optical density change of DRC41 E. coli – strain DRC41, OD650, 24 h, E. coli filamentation project, primary screen (AID 1093).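 Further: MC1000 strain lacking acrAB efflux and sulA so SOS filamentation is blocked; test concentration not given here.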 The note with it: E. coli DRC41 growth, higher = more signal, called active from +8 up or from −8 down.
The nature of test [17]: probe aLefty2 binding to arrayed compounds – biochemical, biotinylated probe, 635/667 nm fluorescence, primary screen (AID 1094).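 Further: score merges spot fluorescence near 667 nm with spot signal-to-noise ratio.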 Conditions: small-molecule microarray, higher = more signal.
Test [18] relates to Noggin (protein binding on small-molecule microarray). The test is described as follows: small molecules binding Noggin protein – biochemical, 635/667 nm fluorescence, primary screen (AID 1095).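 Further: score merges 667 nm feature fluorescence with signal to noise over triplicate slides.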 The note with it: 635 nm fluorescence, higher = more signal.
Test [19] has as its target Neurogenic locus notch homolog protein 3 (Homo sapiens) (UniProt Q9UM47). Briefly: small molecules binding NOTCH3 protein – biochemical, 635/667 nm fluorescence, primary screen (AID 1096). The note with it: small-molecule microarray, 635 nm fluorescence, higher = more signal.
Test [20] in a line: probe aEGFR binding to arrayed compounds – biochemical, biotinylated probe, 635/667 nm fluorescence, primary screen (AID 1097).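 Further: probe is a biotinylated anti-EGFR antibody binding compounds printed on slides; score combines fluorescence near 667 nm and signal to noise of each spot.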 Conditions: small-molecule microarray, higher = more signal.

Activity calls are given as the source filed them.

Pro-neuregulin-1, membrane-bound isoform (Homo sapiens), sequence (Q02297 whole entry, looked up, the tested form may be a part, canonical isoform): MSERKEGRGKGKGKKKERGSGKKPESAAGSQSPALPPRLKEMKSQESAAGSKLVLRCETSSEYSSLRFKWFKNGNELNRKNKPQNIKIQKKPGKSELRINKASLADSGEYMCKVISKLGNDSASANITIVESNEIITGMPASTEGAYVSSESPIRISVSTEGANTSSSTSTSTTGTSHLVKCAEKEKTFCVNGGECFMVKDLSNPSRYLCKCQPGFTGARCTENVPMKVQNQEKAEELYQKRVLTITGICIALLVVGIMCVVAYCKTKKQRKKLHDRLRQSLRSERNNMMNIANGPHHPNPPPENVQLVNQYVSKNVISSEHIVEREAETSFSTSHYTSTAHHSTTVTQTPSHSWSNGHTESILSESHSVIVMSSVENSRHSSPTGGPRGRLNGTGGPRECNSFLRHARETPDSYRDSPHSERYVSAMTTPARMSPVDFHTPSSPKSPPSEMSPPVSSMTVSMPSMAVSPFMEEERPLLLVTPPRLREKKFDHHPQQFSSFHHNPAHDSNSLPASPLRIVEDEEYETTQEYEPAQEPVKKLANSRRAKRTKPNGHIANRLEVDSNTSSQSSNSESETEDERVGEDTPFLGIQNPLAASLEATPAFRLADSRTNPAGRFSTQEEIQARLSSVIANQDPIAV
Torsin-1A-interacting protein 2 (Homo sapiens), sequence (Q8NFQ8 whole entry, looked up): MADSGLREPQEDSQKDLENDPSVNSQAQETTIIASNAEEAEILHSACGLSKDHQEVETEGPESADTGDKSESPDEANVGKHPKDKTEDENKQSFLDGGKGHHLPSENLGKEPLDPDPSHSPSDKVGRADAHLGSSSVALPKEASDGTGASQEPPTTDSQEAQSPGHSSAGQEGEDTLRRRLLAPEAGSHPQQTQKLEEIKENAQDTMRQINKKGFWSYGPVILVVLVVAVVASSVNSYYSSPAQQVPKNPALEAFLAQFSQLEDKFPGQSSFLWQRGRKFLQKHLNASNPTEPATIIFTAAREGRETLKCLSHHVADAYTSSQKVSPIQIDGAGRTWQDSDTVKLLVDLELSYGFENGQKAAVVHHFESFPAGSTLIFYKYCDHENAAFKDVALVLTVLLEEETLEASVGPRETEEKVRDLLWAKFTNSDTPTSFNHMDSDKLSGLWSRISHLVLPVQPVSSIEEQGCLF
Neurogenic locus notch homolog protein 2 (Homo sapiens), sequence (Q04721 whole entry, looked up, canonical isoform): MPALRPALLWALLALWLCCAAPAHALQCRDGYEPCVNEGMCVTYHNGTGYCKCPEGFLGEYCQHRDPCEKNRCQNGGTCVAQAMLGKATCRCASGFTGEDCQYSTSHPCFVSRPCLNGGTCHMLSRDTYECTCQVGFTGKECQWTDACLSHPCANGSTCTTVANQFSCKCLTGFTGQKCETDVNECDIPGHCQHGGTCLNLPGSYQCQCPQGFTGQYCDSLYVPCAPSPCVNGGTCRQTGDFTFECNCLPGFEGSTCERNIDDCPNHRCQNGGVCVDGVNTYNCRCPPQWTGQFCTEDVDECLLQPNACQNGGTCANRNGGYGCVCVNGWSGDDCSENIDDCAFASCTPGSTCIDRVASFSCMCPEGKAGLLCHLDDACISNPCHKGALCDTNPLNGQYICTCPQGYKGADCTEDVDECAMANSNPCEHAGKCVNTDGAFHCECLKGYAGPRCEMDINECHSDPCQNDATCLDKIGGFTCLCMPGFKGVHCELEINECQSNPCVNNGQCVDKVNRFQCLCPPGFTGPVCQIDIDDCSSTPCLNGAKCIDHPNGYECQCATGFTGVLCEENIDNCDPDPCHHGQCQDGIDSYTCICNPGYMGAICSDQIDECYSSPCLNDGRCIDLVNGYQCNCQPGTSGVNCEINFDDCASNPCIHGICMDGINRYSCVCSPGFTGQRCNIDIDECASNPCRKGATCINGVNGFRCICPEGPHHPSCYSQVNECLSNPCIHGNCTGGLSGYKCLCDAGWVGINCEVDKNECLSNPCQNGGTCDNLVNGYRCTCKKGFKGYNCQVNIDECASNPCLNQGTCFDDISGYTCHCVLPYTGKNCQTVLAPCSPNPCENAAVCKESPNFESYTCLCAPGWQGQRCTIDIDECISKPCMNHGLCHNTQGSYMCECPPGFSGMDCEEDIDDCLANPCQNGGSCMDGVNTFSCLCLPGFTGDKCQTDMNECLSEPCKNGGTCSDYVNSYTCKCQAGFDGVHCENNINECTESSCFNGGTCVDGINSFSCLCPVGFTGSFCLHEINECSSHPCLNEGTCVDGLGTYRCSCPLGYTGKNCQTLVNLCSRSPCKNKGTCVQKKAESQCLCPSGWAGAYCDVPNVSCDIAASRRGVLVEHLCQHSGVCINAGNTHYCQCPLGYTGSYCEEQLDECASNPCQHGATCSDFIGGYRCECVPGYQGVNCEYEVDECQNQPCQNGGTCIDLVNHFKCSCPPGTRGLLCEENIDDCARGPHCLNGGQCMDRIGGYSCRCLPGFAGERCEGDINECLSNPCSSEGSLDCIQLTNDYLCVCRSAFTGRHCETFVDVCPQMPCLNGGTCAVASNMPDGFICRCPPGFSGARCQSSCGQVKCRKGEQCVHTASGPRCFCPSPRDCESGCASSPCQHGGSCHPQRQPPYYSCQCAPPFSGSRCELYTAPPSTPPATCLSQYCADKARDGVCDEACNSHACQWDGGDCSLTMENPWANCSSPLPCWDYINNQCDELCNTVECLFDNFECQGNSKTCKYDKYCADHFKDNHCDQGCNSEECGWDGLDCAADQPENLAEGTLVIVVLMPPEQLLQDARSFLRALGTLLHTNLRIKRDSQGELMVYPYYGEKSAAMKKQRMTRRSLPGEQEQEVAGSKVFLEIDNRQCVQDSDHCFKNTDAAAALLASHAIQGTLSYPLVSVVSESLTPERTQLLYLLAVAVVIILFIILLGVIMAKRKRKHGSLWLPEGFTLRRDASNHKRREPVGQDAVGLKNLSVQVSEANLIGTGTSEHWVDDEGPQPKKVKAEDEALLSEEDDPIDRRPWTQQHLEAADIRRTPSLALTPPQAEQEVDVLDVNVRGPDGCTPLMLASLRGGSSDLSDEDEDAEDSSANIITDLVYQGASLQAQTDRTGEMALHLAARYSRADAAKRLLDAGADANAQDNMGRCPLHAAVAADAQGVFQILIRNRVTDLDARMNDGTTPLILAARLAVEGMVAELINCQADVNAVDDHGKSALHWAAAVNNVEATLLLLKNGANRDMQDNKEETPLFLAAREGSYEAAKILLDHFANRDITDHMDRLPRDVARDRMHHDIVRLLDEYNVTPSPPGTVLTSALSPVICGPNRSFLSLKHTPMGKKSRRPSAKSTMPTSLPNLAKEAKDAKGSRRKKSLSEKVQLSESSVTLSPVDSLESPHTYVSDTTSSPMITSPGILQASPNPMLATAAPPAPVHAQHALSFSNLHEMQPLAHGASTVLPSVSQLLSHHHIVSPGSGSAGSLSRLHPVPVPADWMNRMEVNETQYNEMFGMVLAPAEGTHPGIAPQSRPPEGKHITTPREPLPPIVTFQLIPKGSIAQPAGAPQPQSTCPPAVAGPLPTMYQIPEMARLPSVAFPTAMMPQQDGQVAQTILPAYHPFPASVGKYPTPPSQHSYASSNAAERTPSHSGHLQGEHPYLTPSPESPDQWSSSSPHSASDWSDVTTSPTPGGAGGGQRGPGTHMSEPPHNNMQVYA

Consider `COCCOC(=O)N1C(=O)[C@@]2(c3cc(C#Cc4ccc(OC)cc4)ccc31)[C@H](C(=O)NC[C@H](O)c1ccccc1)[C@H]1C(=O)O[C@H](c3ccccc3)[C@H](c3ccccc3)N1[C@@H]2c1ccc(OCCO)cc1`, for which the composite z-score in [1] was -0.157; in [2], 0.946; in test [3], -0.12; in test [4] it was 0.912; in [5] it was 1.12; in test [6], 1.46. Besides, the composite z-score in [7] is 1.28; in test [9], 0.41; in test [10], -0.0994; in test [11], 1.54; in [15], 2.87; in test [17], -0.0412. Further, the composite z-score was 1.32 in [18], 1.04 in test [19] and -0.0532 in [20]. Further, the z-score was 0.643 (inactive) in test [8]; 1.62 (inactive) in [12]; 1.74 (inactive) in [13]; 7.18 (inactive) in test [14]; 1.38 (inactive) in test [16].
For the molecule `COC(=O)C(CC#Cc1ccc2c(c1)[C@]1(C(=O)N2)[C@H](c2ccc(OCCO)cc2)N2[C@H](c3ccccc3)[C@H](c3ccccc3)OC(=O)[C@H]2[C@@H]1C(=O)N1CCN(c2ncccn2)CC1)C(=O)OC`, the composite z-score is -0.505 in [1]; 1.01 in [2]; 0.0275 in test [3]; 1.12 in [4]; 1.51 in test [5]; 0.746 in test [6]. Also, the composite z-score was determined as 1.27 in test [7]; 0.643 in test [9]; 0.386 in test [10]; 1.55 in test [11]; 2.31 in test [15]; 0.0971 in [17]. The values for the composite z-score in test [18], in test [19] and in test [20] were 1.36, 1.05 and 0.153, respectively. Besides, the z-score in test [8] is 1.45 (inactive); in test [12], 0.722 (inactive); in test [13], 1.82 (inactive); in [14], 3.83 (inactive); in test [16] it was -0.0711 (inactive).
As to `O=C(NCC(O)CO)[C@@]1(CCS(=O)(=O)c2ccccc2)COC(c2ccc(OCCCO)cc2)=N1` (stereo not given in full), the composite z-score in [1] is 1.05; in test [2], 1.85; in [3], 0.0729; in test [4], 0.25; in [5] it was 1.45; in test [6] it was 2.12. In addition, the composite z-score in test [7] is 1.41; in test [9], 1.1; in test [10], -0.214; in test [11], 0.797; in test [15], 3.86; in [17] it was 0.362. Besides, the composite z-score in test [18] worked out at 0.481; in [19] it was 0.79; in test [20], 0.473. Further, the z-score in test [8] is -1.16 (inactive); in [12], 0.257 (inactive); in test [13], -0.197 (inactive); in test [14] it was 0.648 (inactive); in [16], 0.671 (inactive).
Consider `COc1cc(NN2C(C(O)C3CCCCC3)C=CC3C(=O)N(c4ccccc4)C(=O)C32)cc(OC)c1OC` (stereo not given), for which the composite z-score is 1.44 in test [1]; -0.28 in test [2]; -0.116 in test [3]; 0.56 in [4]; 1.7 in [5]; 1.67 in test [6]. In addition, the composite z-score in test [7] is 1.18; in test [9], 0.964; in [10] it was -0.202; in test [11], 0.955; in [15], 3.25; in test [17], 0.167. Further, the composite z-score in test [18] was -0.273; in test [19], 1.07; in test [20], -0.0068. Also, the z-score in test [8] is 0.374 (inactive); in test [12], 0.93 (inactive); in [13], 1.06 (inactive); in test [14] it was 0.408 (inactive); in test [16], -1.24 (inactive).
On to `COC(=O)[C@@]1(Cc2ccc(OC)cc2)[C@H]2c3cc(C(=O)N4CCCC4)n(Cc4cc(C)n(C)n4)c3C[C@H]2CN1C(=O)c1ccccc1`, for which the composite z-score in test [1] was found to be 0.404; in [2] it was 0.0011; in test [3], 0.37; in test [4] it was 1.3; in [5], 1.76; in [6], 2.16. The composite z-score in test [7] amounted to 1.33; in test [9], 0.821; in [10] it was 2.67; in [11] it was 0.481; in test [15], 3.85; in test [17], 0.724. The composite z-score was -0.513 in test [18], 1.04 in test [19] and 0.701 in test [20]. Also, the z-score in [8] was 0.301 (inactive); in test [12], -0.102 (inactive); in test [13], 1.31 (inactive); in [14] it was 0.202 (inactive); in [16], -0.265 (inactive).
With `CO[C@H]1O[C@H](CO)[C@@H](OC(=O)Nc2cccc(F)c2)[C@H](OC(=O)Nc2ccccc2-c2ccccc2)[C@H]1OC(=O)Nc1ccccc1-c1ccccc1`, the composite z-score in test [1] was -0.24; in test [2], 0.368; in [3], 0.0591; in test [4] it was 0.64; in [5] it was 1.53; in test [6], 1.72. Moreover, the composite z-score in test [7] is 1.35; in [9] it was 1.36; in test [10], -0.247; in [11], 1.54; in test [15], 3.08; in [17], 0.0361. Also, the composite z-score was 0.928 in test [18], 1.06 in test [19] and -0.0225 in test [20]. The z-score is 0.322 (inactive) in test [8]; -0.455 (inactive) in test [12]; 2.19 (inactive) in test [13]; 1.39 (inactive) in test [14]; -0.158 (inactive) in [16].
